Results on 14 molecules are retold here after PubChem BioAssay (Tox21).

Assay [1] can be described thus: qHTS assay to identify small molecule agonists of the NFkB signaling pathway - cell viability counter screen (AID 1159515; calls by dose curve; also: series mostly up to about 61 µM; % is scaled to controls: 0 for no effect and ±100 for the full control effect; nearly all actives have a fitted effect of over 55% in size). The method in brief: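 Read by CellTiter-Glo luminescence (30 min, room temperature) in the wells also used for the beta-lactamase FRET read. ME-180 NFkB-bla cells at 2,000 per well were plated overnight, then exposed to compound for 5 hr at 37 C.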
(In qHTS, concentration-response curves come from the screen itself.)

The nature of assay [2]: qHTS assay to identify small molecule agonists of the endoplasmic reticulum stress response signaling pathway (AID 1159516; active = well fitted activation curve with a large enough effect in the signal ratio in the repeat runs, not every such curve was filed as active; the % refers to the signal ratio; also: % is scaled to controls: 0 for no effect and ±100 for the full control effect). In outline: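 Ratiometric FRET readout (405 nm excitation; 460 and 530 nm emission) of a beta-lactamase gene driven by the ER stress response element, after 2 hr substrate loading. HeLa ESRE-bla cells were seeded overnight and treated with compounds for only 5 hr at 37 C.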

The nature of assay [3]: qHTS assay to identify small molecule antagonists of the retinoid-related orphan receptor gamma (ROR-gamma) signaling pathway - cell viability counter screen (AID 1159520). Also: % is scaled to controls: 0 for no effect and ±100 for the full control effect; nearly all actives have a fitted effect of over 50% in size. The method in brief:
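Cytotoxicity was read from cellular ATP (CellTiter-Glo luminescence) after 16 hr at 37 C with 1 uM doxycycline induction. The inducer was added 2 hr after compound transfer to Tet-on ROR gamma CHO cells.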

For assay [4], the target named is Nuclear receptor ROR-gamma (Homo sapiens) (UniProt P51449). Nature of the assay: qHTS assay to identify small molecule antagonists of the retinoid-related orphan receptor gamma (ROR-gamma) signaling pathway (AID 1159521; also: nearly all actives have a fitted effect of over 50% in size; also: potency is read from the fitted curve at half-maximal effect). In outline: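 Luminescence readout (ONE-Glo, 30 min RT) after 16 h doxycycline induction; loss of signal scored as antagonism. CHO cells with TET-inducible RORγ and RORE-LUC reporter; compounds added 2 h before 1 uM final doxycycline.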

Assay [5] is described as follows: qHTS assay to identify small molecule agonists of the AP-1 signaling pathway - cell viability counter screen (AID 1159525; calls by dose curve; also: nearly all actives have a fitted effect of over 55% in size). In outline:
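Intracellular ATP by Cell Titer Glo luminescence (30 min, RT) in the same ME-180 AP-1-bla wells after the 5 h compound exposure at 37 °C. Normalised to tetra n-octyl ammonium bromide and DMSO controls.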

For assay [6], the target named is Retinoic acid receptor RXR-alpha (Homo sapiens) (UniProt P19793). Nature of the assay: qHTS assay to identify small molecule agonists of the RXR signaling pathway (AID 1159527; calls by dose curve; also: % is scaled to controls: 0 for no effect and ±100 for the full control effect; nearly all actives have a fitted effect of over 35% in size). The method in brief:
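Agonist mode; 9-cis retinoic acid positive control. HEK 293T UAS-bla reporter cells, 2% charcoal-stripped FBS, 16 hr compound exposure at 37 C/5% CO2. LiveBLAzer B/G FRET substrate 2 hr RT; ex 405, em 460/530 nm.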

Assay [7] is described as follows: qHTS assay to identify small molecule agonists of the RXR signaling pathway - cell viability counter screen (AID 1159529). Also: series mostly up to about 77 µM; % is scaled to controls: 0 for no effect and ±100 for the full control effect; nearly all actives have a fitted effect of over 50% in size. The method in brief: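 Luminescence from CellTiter-Glo (30 min, RT) measured viability in the same wells as the beta-lactamase reporter readout. Cells: GeneBLAzer RXR-alpha HEK 293T, 2% charcoal-stripped FBS. Compound exposure 16 hr, 37 C.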

The nature of assay [8]: qHTS assay to identify small molecule antagonists of the retinoid acid receptor (RAR) signaling pathway - cell viability counter screen (AID 1159551). Also: % is scaled to controls: 0 for no effect and ±100 for the full control effect; nearly all actives have a fitted effect of over 35% in size. The method in brief: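 Cytotoxicity counter screen: ATP content quantified by CellTiter-Glo luminescence in C3RL4 cells treated 6 hr at 37 C with compound and retinol (1 uM final). Cells plated at 1,000/well and cultured overnight before dosing.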

The nature of assay [9]: qHTS assay to identify small molecule antagonists of the retinoic acid receptor (RAR) signaling pathway (AID 1159552; also: nearly all actives have a fitted effect of over 50% in size; also: potency is read from the fitted curve at half-maximal effect). In outline: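 Luminescence from a RARE luciferase reporter in C3RL4 cells served as read-out. Cells received compounds together with 1 uM final retinol and incubated 6 hr at 37 C before detection reagent was added for 30 min at room temperature.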
The nature of assay [10]: qHTS assay to identify small molecule agonists of the retinoic acid receptor (RAR) signaling pathway (AID 1159553). Also: potency is read from the fitted curve at half-maximal effect. In outline: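 Luminescence was measured 30 min after luciferase reagent addition at room temperature. Before that, C3RL4 reporter cells (1,000 per well, plated overnight) were treated with compound for 6 hr at 37 C and 5% CO2.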
A short description of assay [11]: qHTS assay to identify small molecule antagonists of the estrogen related receptor (ERR) signaling pathway - cell viability counter screen (AID 1224818).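 Also: series mostly up to about 46 µM; viability measured after 17.5 h of compound exposure; % is scaled to controls: 0 for no effect and ±100 for the full control effect.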 The method in brief:
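Cytotoxicity counter screen: fluorescence from CellTiter-Fluor, added after 17.5 h compound exposure at 37 C and read 30 min later. ERR cell line seeded at 2,000 cells/well, preincubated 6 h before dosing.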

Assay [12] is described as follows: qHTS assay to identify small molecule antagonists of the estrogen related receptor signaling pathway with the pleiotropic PPARgamma coactivator (PGC) cell viability counter screen (AID 1224822; also: series mostly up to about 46 µM; % is scaled to controls: 0 for no effect and ±100 for the full control effect). In outline:
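Viability counter-screen read by fluorescence intensity after 30 min with CellTiter-Fluor at 37 C; PGC/ERR reporter cells were exposed to compounds for 17.5 h at 37 C following a 6 h preincubation.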

Assay [13] in a line: qHTS assay to identify small molecule agonists of the vitamin D receptor (VDR) signaling pathway - cell viability counter screen (AID 743224). In outline: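 Counter screen run in the same wells as the VDR-bla reporter assay: CellTiter-Glo luminescence, 30 min at room temperature, after 16 h compound treatment at 37C of cells pre-plated for 4 h.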
Assay [14] can be described thus: qHTS assay to identify small molecule antagonists of the vitamin D receptor (VDR) signaling pathway - cell viability counter screen (AID 743225). In outline: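 Viability counter screen run in the same wells as the beta-lactamase reporter assay: HEK 293T VDR-UAS-bla cells, 16 h compound exposure at 37C with 3 nM (final) 1-alpha,25-dihydroxyvitamin D3. CellTiter-Glo luminescence, 30 min, room temperature.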

A short description of assay [15]: qHTS assay to identify small molecule agonists of the endoplasmic reticulum stress response signaling pathway - cell viability counter screen (AID 1159517; calls by dose curve). The method in brief: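 ESRE-bla HeLa cells (1,500/well) were plated overnight at 37 C and exposed to compounds for 5 hr. After the 2 hr beta-lactamase substrate read, CellTiter-Glo went into the same wells, and luminescence was read after 30 min at room temperature.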

Assay [16] in a line: qHTS assay to identify small molecule agonists of the AP-1 signaling pathway (AID 1159526; calls by dose curve; also: % is scaled to controls: 0 for no effect and ±100 for the full control effect).

Each structure is given as a SMILES string. Results filed as inconclusive are left out. Values without a mark were called inactive. Active and inactive are the calls of the source. Unless noted, calls follow the shape of the dose curve; as a rule, active = well fitted curve in the direction sought with a large enough effect in the repeat runs; inconclusive = weak or mixed curves; inactive = no such curve, though single readings can be large; an effect the other way counts as inactive or inconclusive.

Chain of Retinoic acid receptor RXR-alpha (Homo sapiens) (P19793 whole entry, looked up): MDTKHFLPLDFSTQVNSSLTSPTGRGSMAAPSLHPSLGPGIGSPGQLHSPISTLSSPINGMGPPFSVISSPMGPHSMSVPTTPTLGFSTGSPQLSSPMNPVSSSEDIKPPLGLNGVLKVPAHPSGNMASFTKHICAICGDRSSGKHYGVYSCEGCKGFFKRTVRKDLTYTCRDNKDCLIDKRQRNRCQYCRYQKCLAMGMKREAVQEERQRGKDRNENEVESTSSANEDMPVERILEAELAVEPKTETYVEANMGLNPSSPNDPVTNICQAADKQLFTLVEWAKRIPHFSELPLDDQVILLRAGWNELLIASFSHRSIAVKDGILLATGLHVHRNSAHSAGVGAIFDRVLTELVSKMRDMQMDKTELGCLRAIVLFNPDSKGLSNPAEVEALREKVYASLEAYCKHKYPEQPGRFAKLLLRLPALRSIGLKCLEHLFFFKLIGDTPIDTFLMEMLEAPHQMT

On to `Nc1nc2ccc(OC(F)(F)F)cc2s1`, for which the Potency result in assay [1], in [2], in [3], in assay [4], in assay [5] and in assay [6] was “inactive” in each case. In addition, the Potency entry in assay [7], in assay [8] and in assay [9] was “inactive” each time. Also, the Potency in assay [10] is 9.44 µM (active). The call in assay [11] and in assay [12] was inactive.
Turning to `CC(C)C(O)C(C)(C)CO` (stereo unspecified), the Potency result in [13], in assay [14], in assay [1], in assay [2], in assay [5] and in assay [7] was “inactive” in each case. In [10], the Potency entry was “inactive”. For the same molecule, the Potency is 22.4 µM (active) in [4] and 5.01 µM (active) in assay [9].
Turning to `C=Cc1ccc(OC(C)=O)cc1`, the Potency entry in [13], in assay [14], in [1], in assay [15], in assay [3] and in assay [4] was “inactive” in each case. Besides, the Potency result in assay [5], in [6], in assay [7], in [8], in [9] and in assay [10] was “inactive” each time. For the same molecule, the molecule was classed as inactive in [16].
Regarding `NC(=O)CCCCC(N)=O`, the Potency result in assay [14], in [1], in assay [15], in assay [3], in [4] and in assay [5] was “inactive” in each case. The Potency entry in assay [6], in [7] and in [8] was “inactive” throughout. Further, the molecule was classed as inactive in assay [16].
`CC(C)COC(=O)c1ccc(O)cc1`: the Potency entry in assay [14], in [1], in assay [2], in assay [3], in assay [4] and in assay [5] was “inactive” each time. Moreover, the Potency entry in assay [6], in [7], in [8] and in assay [9] was “inactive” in each case.
Turning to `Cc1cccc2sc(N)nc12`, the Potency entry in [13], in assay [14], in [1], in assay [2], in [3] and in assay [4] was “inactive” each time. For the same molecule, the Potency entry in assay [5], in assay [6], in assay [7], in assay [8] and in [9] was “inactive” each time. In assay [16], the result was inactive.
On to `O=C(C(=O)c1ccco1)c1ccco1`, for which the Potency result in [14], in [1], in assay [2], in assay [3], in [4] and in [5] was “inactive” throughout. The Potency entry in [6] and in assay [7] was “inactive” in each case. In addition, the call in assay [16] was inactive.
Regarding `c1ccc2sc(SSc3nc4ccccc4s3)nc2c1`, the Potency result in assay [13], in assay [14], in [1] and in [2] was “inactive” in each case. For the same molecule, the activity, negative = cytotoxicity in assay [3] was -8.11% [at 19 µM]. Further, the activity change, negative = inhibition in assay [4] was 7.93% [at 19 µM]. Further, the viability change, negative = cytotoxic in assay [5] was -2.35% [at 15.8 µM]. The results for the activation in assay [16] and in assay [6] were 15.6% [at 15.8 µM] and -16% [at 15.8 µM], respectively. The activity change, negative = cytotoxicity in assay [7] is -2.29% [at 15.8 µM]; in assay [8] it was 0.484% [at 19 µM].
For the molecule `Oc1ccc2c(c1)Cc1ccccc1-2`, the Potency entry in assay [14], in assay [1], in assay [2], in [3], in assay [4] and in assay [5] was “inactive” each time. Besides, the Potency entry in assay [7], in assay [8] and in [9] was “inactive” each time. In assay [16], the result was inactive.
Turning to `COC(C)(C)OC`, the Potency result in assay [13], in [1], in assay [2], in assay [3], in assay [4] and in assay [5] was “inactive” throughout. The Potency entry in assay [6], in [7] and in [8] was “inactive” in each case. Besides, the molecule was called inactive in assay [16].
Consider `COc1ccc(-c2cc(=S)ss2)cc1`, for which the Potency result in assay [13], in assay [14], in assay [1], in assay [2], in assay [3] and in [4] was “inactive” throughout. For the same molecule, the Potency entry in [5], in assay [7] and in assay [9] was “inactive” in each case. In addition, the Potency in assay [10] was 26.6 µM (active).
Consider `CC(C)C(=O)OCCOc1ccccc1`, for which the Potency entry in [13], in assay [14], in assay [1], in assay [2], in assay [3] and in [4] was “inactive” in each case. In addition, the Potency entry in assay [5], in assay [7], in assay [8], in assay [9] and in assay [10] was “inactive” throughout. Further, the call in assay [16] was inactive.
In the case of `O=C1c2ccccc2C(=O)c2c(O)ccc(O)c21`, the Potency entry in [1], in [15], in assay [3], in assay [4], in assay [5] and in assay [6] was “inactive” in each case. The Potency result in assay [7], in assay [8], in assay [9] and in assay [10] was “inactive” each time. For the same molecule, the molecule was classed as inactive in assay [16].
Turning to `Cc1ccccc1S(N)(=O)=O`, the Potency result in [13], in assay [14], in assay [1], in assay [15], in assay [3] and in assay [4] was “inactive” throughout. Also, the Potency result in [5], in [6], in [7], in assay [8] and in assay [9] was “inactive” throughout. For the same molecule, in assay [16], the call was inactive.
